# High-throughput results: PubChem BioAssay, several laboratories
# WT yeast gro inh = growth inhibition of WT yeast, mitochondrial fusion screen; mitochondrial fusion phenotypic screen, WT strain; inhibition, % at 10 µM; 190,000 tested, 2.1% active; AID 1362; in the data active means inhibition above about 58%; tested in S. cerevisiae
# Lmaj promast = reduces viability of Leishmania major promastigotes; 200,000 tested, 9% active; resazurin fluorescence viability; inhibition, % at 10 µM; in the data active means inhibition above about 50%;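 further: promastigotes grown with compound for 44 hours at 28 °C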
# Insulin prom inh = TRM-6 insulin promoter activity inhibition; TRM-6 cells (human fetal islet line), insulin promoter-eGFP reporter, imaging; reporter expression induced with tamoxifen; inhibition, % at 2 µM; 130,000 tested, 0.9% active;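 active means inhibition above the mean plus 3 SD, with well images judged a real hit on visual review, cut at about 60% in these data, passing the limit was not always enough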
# Ins promoter up = MIN6 insulin promoter up-regulation; MIN6 insulin promoter-GFP reporter, high-content imaging; active compounds read high; z-score at 5 µM; 190,000 tested, 0.3% active; AID 1625;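 active means z-score above 3 at 5 µM with at least 500 cells counted in the well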
# Autophagy mod = autophagy modulation, high-content screen | MEF GFP-LC3 puncta imaging; test concentration mostly 10 µM | calls only at 10 µM (by protocol) | 190,000 tested, 0.98% active | AID 463193;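 active means percentage of spot-positive cells more than 3 SD above its plate mean, without a fluorescence outlier flag or 80% toxicity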;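 further: spot-positive cell cutoff set from DMSO-treated cells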
# * hit, by the source's call; i = inactive; ? = inconclusive; · = no result shown; + = active, no number. Sampled rows, rich in hits. Any-hit rate of the full collection: about 11%.
SMILES,WT yeast gro inh,Lmaj promast,Insulin prom inh,Ins promoter up,Autophagy mod
COc1ccc(CN2CCN(C(=O)c3ccco3)CC2)cc1OCc1ccccc1,13,87*,·,-1.6,i
COc1cc(/C=N/N2CCOCC2)ccc1OCc1ccc(Cl)cc1,14,-11,-44,-0.4,i
CC(C)CN=C(NS(=O)(=O)c1ccccc1)C(Cl)(Cl)Cl,58,90*,-7,?,i
Cc1cccc(NC(=O)C2CCCN2C(=O)NC2CCCCC2)c1 (stereo not given),-7,-1,·,0.08,i
CCOc1ccc2[nH]c(=O)c(CN(CCc3ccccc3)C(=O)N3CCOCC3)cc2c1,-12,-4,27,5.5*,i
CC(C)n1c(CCC(=O)O)ccc1-c1ccccc1,7,-8,·,-0.74,·
CC(C)(C)C(=O)n1nc(-c2ccccc2)oc1=O,-25,-8,·,0.1,i
COc1cccc(CNC(=O)CSc2ccc(-c3cccs3)nn2)c1,-7,35,-78,-0.35,i
Cn1nc(-c2ccc(N3CCCCC3)c(NC(=O)c3ccco3)c2)c2ccccc2c1=O,40,56*,-4,-2.5,i
COC(=O)c1ccc(CNC(=O)COC(=O)C2CC3C=CC2C3)cc1 (stereo not given),-7,-5,·,·,i
Cc1ccc(C(=O)CSc2nc(-c3ccccc3)ccc2C#N)cc1,-9,9,-130,2.8,+
CCN(CC)S(=O)(=O)c1ccc(C(=O)NCc2ccc3c(c2)OCO3)cc1,9,-4,79*,-0.68,i
COC(=O)c1ccc(NC(=O)CN2CCN(c3cccc(Cl)c3)CC2)cc1,34,0,·,0.62,i
Cc1ccc(O)c(-c2cc3ccccc3[nH]2)c1,18,59*,-206,0.44,i
CCOc1cc(CNC(CC)CO)ccc1OCC(=O)Nc1cccc(C(F)(F)F)c1 (stereo not given),1,82*,·,0.26,i
Brc1ccccc1OCCCCn1cnc2ccccc21,47,19,·,-2.8,i
CCOC(=O)C1CCN(C(=O)c2ccccc2NC(=O)c2ccc(Cl)cc2)CC1,5,40,-44,-0.24,i
CCNc1ccc(C(=O)OCC(=O)c2cc(C)n(Cc3ccc4c(c3)OCO4)c2C)cc1[N+](=O)[O-],-15,67*,17,0.06,i
Cc1ccccc1NCc1ccc(O)c2ncccc12,-7,100*,-156,·,i
Cc1cccc(NC(=S)NCCc2ccc3c(c2)OCCO3)c1C,55,2,-43,-0.15,i
CN1CCN(CC(=O)N2CCn3c4c(c5cc(C6CCCCC6)ccc53)CCCC42)CC1 (stereo not given),97,101*,-31,-2.9,i
CCCc1[nH]nc2c1C(C1CCCCC1)C(C#N)=C(N)O2 (stereo not given),4,93*,·,-0.26,i
COC(=O)c1ccc(NC(=O)Nc2ccc(F)c(Cl)c2)cc1,62*,-5,-300,·,i
S=C(NC1CCCCC1)N1CCn2cccc2C1c1cccnc1 (stereo not given),10,98*,-142,-0.66,i
CCOC(=O)c1ccc(NC(=S)Nc2ccccn2)cc1,2,0,-4,-0.93,i
SMILES,WT yeast gro inh,Lmaj promast,Insulin prom inh,Ins promoter up,Autophagy mod
O=S(=O)(c1ccc(OCC2CO2)cc1)c1ccc(OCC2CO2)cc1 (stereo not given),1,3,-400,0.43,i
CCN(C(=O)Cc1c(C(=O)O)n(C)c2ccccc12)c1ccc(F)cc1,-10,5,7,-0.02,i
Cc1nc2ccccc2n1-c1nc(-c2ccco2)cc(C(F)(F)F)n1,4,-3,·,?,+
O=C(C1=C(c2ccccc2)C(=O)c2ccccc2C1=O)c1ccccc1,22,24,-3,?,+
O=c1[nH]c(=O)n(-c2ccc(F)cc2)c2c1C(C(F)(F)F)(C(F)(F)F)N=C(c1ccc(F)cc1)N2,1,1,·,-0.5,i
CCCC(=O)N=C1SC2CS(=O)(=O)CC2N1c1ccc(-c2nc3ccc(C)cc3s2)cc1 (stereo not given),-2,-8,·,1.3,i
CN(C(=S)Nc1ccc(Oc2ccccc2)cc1)C1CCCCC1,68*,24,33,-1.1,i
O=[N+]([O-])c1ccc(CCNc2cccc3ccccc23)c([N+](=O)[O-])c1,-6,44,41,-0.02,i
Nc1c(C(=O)O)sc2nc(-c3ccccc3)cc(-c3ccc(Cl)cc3)c12,·,·,·,-0.86,·
CCCn1c(=O)c(C(=O)NNS(=O)(=O)c2ccc(Cl)cc2)c(O)c2ccccc21,22,40,24,-0.35,i
CN(Cc1cn(C)nc1-c1ccc(Oc2ccccc2)cc1)CC1COCCO1 (stereo not given),9,85*,·,0.62,i
CC1=CC(=O)C=C(C)C1=NOc1ccc([N+](=O)[O-])cc1,-31,60*,100*,0.07,i
COc1ccc([N+](=O)[O-])cc1N(CC(=O)NC(C(C)C)C(C)C)S(C)(=O)=O,-11,-4,·,-0.38,i
O=C(Nc1ccc(Cl)cc1)Nc1csc([N+](=O)[O-])c1,·,·,·,-0.2,·
O=C(N/N=C/c1ccccn1)c1cc(-c2ccccc2Cl)n[nH]1,-4,47,38,-0.18,i
COc1ccc(CC2(C)OC(c3ccc([N+](=O)[O-])cc3)=NN2C(C)=O)cc1 (stereo not given),·,·,·,-0.43,·
O=C1CNC(=O)/C(=C/c2ccco2)N1,-1,2,-36,-0.21,i
CCN(CC)c1ccc(NC(=O)CN2C(=O)CSc3ncccc32)c(C)c1,7,-6,·,-5,i
C/C(CCc1ccccc1)=N\NC(=O)c1ccccc1[N+](=O)[O-],-9,-6,-8,-0.41,i
CNC(=O)c1ccc(-c2sc3nc(N4CCOCC4)c4c(c3c2N)CC(C)(C)OC4)o1,-7,9,-26,3.2*,i
COc1ccc(/C=C2/CC/C(=C\c3ccc(OC)c(OC)c3OC)C2=O)c(OC)c1OC,6,2,33,-0.03,i
CC(=O)N1CC=C2C(C#N)=C(N)C(C#N)(C#N)C(CCc3ccccc3)C2C1 (stereo not given),-4,30,·,0.16,i
C=CCNC(=O)/C(C#N)=C/c1c(C)nn(-c2ccccc2)c1Cl,36,99*,52,0.31,i
CC(=O)Nc1ccc(S(=O)(=O)Nc2nc3ccccc3nc2N2CCCCCC2)cc1,5,-6,30,0.71,i
CC(C)=CC(=O)OCC(=O)NC1CCCc2ccccc21 (stereo not given),-4,-1,5,-0.15,i
COc1cccc(NC(=O)N2CCCC2)c1,-2,7,-16,0.51,i
Nc1c2c(nc3ccc(Br)cc13)N(c1ccccc1)CC2,0,100*,48,·,i
